This is an account of results in PubChem BioAssay AID1974 (The Scripps Research Institute Molecular Screening Center, 2009).

The structures appear in SMILES notation. Out of some 300,000 compounds screened, about 3,200 (1.1%) were called active. For the sample, actives were picked, then their nearest neighbours and some compounds at random. A number with no mark means an inactive call.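 Rule for the calls: active = inhibition above the campaign mean inhibition plus 3 SD (cut at about 35% in these data); inactive = the rest.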

As usually defined, the inhibition is the drop in the measured response relative to a control, in per cent.

The target of the assay is Glutathione S-transferase omega-1 (Homo sapiens) (UniProt P78417). In words: human GSTO1 enzyme inhibition – biochemical, fluorescence polarization, counter-screen for RBBP9 inhibitor project, primary screen (AID 1974).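 Note: 0% = GSTO1-1 with DMSO and 100% = wells lacking GSTO1-1 enzyme.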 Conditions: recombinant GSTO1, activity-based probe fluorescence polarization; at 5.96 µM; hits give high values. On the technique in general: Polarisation of emitted light reports the rotation of a fluorescent probe.
Sequence of Glutathione S-transferase omega-1 (Homo sapiens) (P78417 whole entry, looked up): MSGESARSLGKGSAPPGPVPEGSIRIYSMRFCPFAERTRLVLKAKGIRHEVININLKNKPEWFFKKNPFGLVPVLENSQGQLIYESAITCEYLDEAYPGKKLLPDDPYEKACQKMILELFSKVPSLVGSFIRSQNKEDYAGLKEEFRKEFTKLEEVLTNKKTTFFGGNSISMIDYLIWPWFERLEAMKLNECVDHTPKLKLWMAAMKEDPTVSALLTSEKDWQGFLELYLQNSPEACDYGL
For the compound `COc1ccc(NC(=O)CSc2nc3ccccc3c(=O)n2C)cc1`, the inhibition is -2.78%. The value for `COc1ccc(-c2cc(=O)c3c(O)cc(O[C@@H]4O[C@H](CO[C@@H]5O[C@@H](C)[C@H](O)[C@@H](O)[C@H]5O)[C@@H](O)[C@H](O)[C@H]4O)cc3o2)cc1O` was 6.25%; that for `COc1ccccc1C1C(C#N)=C(N)Oc2c1c(-c1ccccc1)nn2-c1ccccc1` (configuration not stated) was 59.1% (active). `CC1(OC(=O)C2CCCC2)C(=O)C=C2C=C(c3ccc(C#N)cc3)OC=C2C1=O` (configuration not stated): the inhibition was 24.5%. The value for `OCC[C@H]1C[C@H](O)[C@@H](O)[C@]2(CCc3ccccc3O2)O1` was 3.69%; that for `Cc1ccc(NC(=O)CSc2cccc3cccnc23)c(C)c1` was 14.1%.

Consider `CC(=O)N(Cc1cc(=O)[nH]c2ccccc12)c1ccc(C)cc1C`, for which the inhibition was -13.1%.

For the compound `O=C(CN1CCC(NC(=O)Nc2ccccc2)CC1)Nc1cccc([N+](=O)[O-])c1`, the inhibition is 5.63%. For `O=C(OCC1OC(Oc2ccc(O)cc2)C(O)C(O)C1O)c1ccccc1` (configuration not stated), the inhibition was -6.08%. With `COc1cc(NC(=O)CSC(=S)N2CCCC2)c(OC)cc1Cl`, the inhibition was 1.86%.

On to `CSc1nnc(C2CCCN(CC(=O)Nc3ccccc3N3CCOCC3)C2)n1C(C)C` (configuration not stated), for which the inhibition was 4.43%. The value for `C#CCOCCOCCOCCNc1nc(N2CCN(C(=O)[C@H](CCCCN)n3cc(CCC(=O)O)nn3)CC2)nc(N2CCN(C(=O)[C@H](CCCCN)n3cc(CC(C)O)nn3)CC2)n1` (some centres not stated) was 5.45%; that for `O=[N+]([O-])C(=c1ccc2c(c1)N1C3=C(CCCC3)CC3CCCCC31N=2)[N+](=O)[O-]` (configuration not stated) was 35.2% (active); that for `O=C(NCc1ccccc1Cl)C(=O)NCC1CCCN1S(=O)(=O)c1cccs1` (configuration not stated) was 4.65%. As for `O=C1C(Cl)=C(N2CCOCC2)C(=O)N1c1ccccc1`, the inhibition was 3.26%. The value for `C=CCNC(=O)c1ccccc1SCc1c(C)noc1C` was 55.2% (active); that for `CN(C(=O)COC(=O)c1cc(-c2ccco2)nc2ccccc12)C1CCS(=O)(=O)C1` (configuration not stated) was 66.1% (active); that for `Cc1nn(C)c(C)c1NS(=O)(=O)c1ccc(OC(F)(F)F)cc1` was 5.1%.

For the compound `CC(C)N(C(=O)c1ccc(-c2ccccc2F)cc1)C(C)C`, the inhibition was 0.63%. The value for `CC(=O)c1c(-c2ccccc2)c2ccccc2[nH]c1=O` was -2.94%; that for `COc1ccc(CNC(=O)C2(CC3CC(c4ccccc4)=NO3)CCN(C(=O)c3cccc(O)c3)CC2)cc1` (configuration not stated) was -2.65%. The value for `c1coc(-c2nc3nc4ccccc4n3nc2-c2ccco2)c1` was 47.1% (active); that for `Cc1ccsc1C(=O)N/N=C/c1ccc([N+](=O)[O-])cc1` was 0.47%. As for `COc1ccc(S(=O)(=O)N2CCCCC2)cc1NC(=O)COc1ccccc1`, the inhibition was -8.4%. With `COC(=O)CCCC1=CC2=CC(=O)C(C)(OC(=O)c3cccs3)C(=O)C2=CN1CC1CC1` (configuration not stated), the inhibition was 43.3% (active). As for `CN1CCN(/N=C2/C(=O)Nc3ccc([N+](=O)[O-])cc32)CC1`, the inhibition is 37.1% (active). As for `COc1cccc(NC(=O)CSc2nnc(-c3cccnc3)o2)c1`, the inhibition was -6.7%. For `CC(=O)Nc1ccc(C(=O)Nc2cccc(S(=O)(=O)NC3=NCCC3)c2)cc1`, the inhibition is 0.43%. The value for `S=c1[nH]nc(-c2ccc(Cl)cc2)n1CC1CCCO1` (configuration not stated) was 6.47%.

Consider `O=C(CSc1n[nH]c(-c2cccs2)n1)N1CCCCC1`, for which the inhibition was 0.4%. For the compound `CN(C)C(=O)N=NC(=O)N(C)C`, the inhibition is 1.15%. The value for `O=C(c1nnc(-c2ccc(Cl)cc2)o1)C1CCCC1` was -2.2%; that for `C=CCNC(=O)c1cc(-c2ccccc2O)on1` was 3.47%; that for `CN(C)c1ccc(S(=O)(=O)NCC(=O)NCC2CCCCC2)cc1[N+](=O)[O-]` was -5.25%. For the compound `COc1ccc(NS(=O)(=O)c2ccc(C)c(C(=O)NNC(=O)c3csc(N4CCOCC4)n3)c2)cc1`, the inhibition was -5.75%. Regarding `CC(C)Cn1c(N)c(C(=O)NCc2cccs2)c2nc3ccccc3nc21`, the inhibition is 38.5% (active). Turning to `CN1c2ccc(C=O)c3c(C=O)ccc(c23)N(C)C1(C)C`, the inhibition was 72.9% (active).

For the compound `O=C(N/N=C/c1c[nH]c2ccccc12)c1ccccc1O`, the inhibition was -1.35%.

`CCN(CC(=O)NCc1ccc(Cl)cc1)C(=O)CSc1ccccc1`: the inhibition was -6.37%. The value for `Cc1cc(C)n2nc(C(=O)OCC(=O)N(CCC#N)c3ccc(F)cc3)nc2n1` was 7.91%. The value for `O=c1cc(CCl)nc2scc(-c3ccccc3)n12` was 85.3% (active); that for `CCC1(CC)C(=O)C2=C3C1[C@H](C(=O)OC)C=C(C(=O)OC)C[C@H]3[C@H]1C(=O)N(Cc3ccccc3)C(=O)[C@H]1[C@H]2C` (some centres not stated) was 1.43%. With `O=C(N/N=C/c1c(Cl)[nH]c2ccccc12)c1sc2ccccc2c1Cl`, the inhibition is -18.9%. The value for `CCc1nnc(NC(=O)CSc2nnc(Cc3ccccc3)n2-c2ccc(OC)cc2)s1` was -0.09%; that for `COc1ccc(C(CNC(=O)c2ccc(NS(=O)(=O)c3ccc(F)c(C)c3)cc2)N(C)C)cc1` (configuration not stated) was -9.5%. Turning to `CC1C(=O)Nc2ccccc2N1C(=O)c1c(F)cccc1F` (configuration not stated), the inhibition is 4.45%. Take `CC(OC(=O)CCCOc1ccccc1)C(=O)Nc1ccc(Cl)cn1` (configuration not stated): the inhibition is -0.72%. In the case of `COc1ccc(C(CCN(Cc2ccc(OC)c(OC)c2)C(=O)CCl)c2ccccc2)cc1` (configuration not stated), the inhibition was 87% (active). Turning to `CN(C)CCn1c2c(c(SCC(=O)NCc3ccccc3)nc1=O)CCC2`, the inhibition was 0.7%.

Regarding `Cn1c(NC(=O)c2ccccc2)nc2ccccc21`, the inhibition was 4.42%. The value for `COc1ccc(CN(C)C(=O)CC(c2ccccc2)c2ccccc2)cc1` was -5.61%. Consider `O=C(NCCC1CCCCN1S(=O)(=O)c1ccc(Cl)cc1)C(=O)NCc1ccco1` (configuration not stated), for which the inhibition is -0.26%. The value for `Cc1c(-c2cccc(Cl)c2)nc2ccccc2c1C(=O)OCC(=O)N(C)C1CCS(=O)(=O)C1` (configuration not stated) was -6.81%. Consider `Cc1cccc(NC(=O)c2ccc(S(=O)(=O)N(C)CC3CCCO3)cc2)c1C` (configuration not stated), for which the inhibition was -5.06%. With `CSc1ccccc1NC(=O)c1cnc2sc(C)cn2c1=O`, the inhibition was -0.65%.

Take `O=C1CCCN1C(=O)COc1ccc([N+](=O)[O-])cc1`: the inhibition is -4.91%. The value for `CCc1cccc(NC(=O)CCC(=O)O)c1` was 1.54%.
